Measurements from ChEMBL document CHEMBL1961873, “Compounds: GSK PKIS; Assays: Nanosyn kinase panel” (2012).

What was measured:
[1] = biological target: Tyrosine-protein kinase SYK (Homo sapiens) (UniProt P43405); settings: at 1 µM
[2] = biological target: T1, Tyrosine-protein kinase Tec (Homo sapiens) (UniProt P42680); settings: at 0.1 µM
T1 sequence (whole entry): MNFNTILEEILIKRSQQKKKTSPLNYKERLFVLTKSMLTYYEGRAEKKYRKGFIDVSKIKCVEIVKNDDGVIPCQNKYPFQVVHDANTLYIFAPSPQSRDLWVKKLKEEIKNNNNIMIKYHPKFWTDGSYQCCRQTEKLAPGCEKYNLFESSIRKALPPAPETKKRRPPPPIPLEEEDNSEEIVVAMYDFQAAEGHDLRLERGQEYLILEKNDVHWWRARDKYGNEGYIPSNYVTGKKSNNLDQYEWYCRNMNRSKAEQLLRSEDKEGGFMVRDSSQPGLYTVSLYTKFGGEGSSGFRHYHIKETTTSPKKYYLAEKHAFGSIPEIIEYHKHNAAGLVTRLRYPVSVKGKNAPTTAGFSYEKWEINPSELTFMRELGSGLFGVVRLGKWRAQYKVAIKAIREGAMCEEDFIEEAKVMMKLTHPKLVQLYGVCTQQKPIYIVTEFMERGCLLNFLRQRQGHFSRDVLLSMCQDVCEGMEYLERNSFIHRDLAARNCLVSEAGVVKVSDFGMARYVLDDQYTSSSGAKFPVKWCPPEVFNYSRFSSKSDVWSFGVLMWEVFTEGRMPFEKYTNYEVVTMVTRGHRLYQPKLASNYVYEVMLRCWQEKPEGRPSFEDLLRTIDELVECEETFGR

[3] = biological target: T1, Tyrosine-protein kinase Tec (Homo sapiens); settings: at 1 µM
[4] = biological target: Angiopoietin-1 receptor (Homo sapiens) (UniProt Q02763); settings: at 0.1 µM
[5] = biological target: Angiopoietin-1 receptor (Homo sapiens) (UniProt Q02763); settings: at 1 µM
[6] = biological target: T2, Non-receptor tyrosine-protein kinase TNK1 (Homo sapiens) (UniProt Q13470); settings: at 0.1 µM
T2 sequence (whole entry): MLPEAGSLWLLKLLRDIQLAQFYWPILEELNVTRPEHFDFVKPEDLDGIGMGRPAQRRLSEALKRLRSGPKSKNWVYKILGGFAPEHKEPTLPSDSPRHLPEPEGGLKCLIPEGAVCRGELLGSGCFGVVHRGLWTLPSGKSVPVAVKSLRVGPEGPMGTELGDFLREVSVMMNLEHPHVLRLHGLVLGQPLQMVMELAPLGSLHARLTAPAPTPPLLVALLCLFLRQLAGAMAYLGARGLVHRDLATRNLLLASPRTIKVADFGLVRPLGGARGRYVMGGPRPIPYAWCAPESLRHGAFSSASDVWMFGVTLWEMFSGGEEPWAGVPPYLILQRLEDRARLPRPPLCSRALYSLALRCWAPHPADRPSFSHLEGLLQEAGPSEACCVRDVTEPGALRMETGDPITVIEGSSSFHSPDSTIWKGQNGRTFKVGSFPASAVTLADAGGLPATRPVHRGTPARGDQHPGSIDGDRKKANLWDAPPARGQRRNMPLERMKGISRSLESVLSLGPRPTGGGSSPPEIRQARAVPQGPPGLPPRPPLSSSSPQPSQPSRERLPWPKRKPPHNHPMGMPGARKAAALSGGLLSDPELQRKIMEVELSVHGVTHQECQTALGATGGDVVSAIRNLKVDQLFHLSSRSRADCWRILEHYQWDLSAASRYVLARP

[7] = biological target: T2, Non-receptor tyrosine-protein kinase TNK1 (Homo sapiens); settings: at 1 µM
[8] = biological target: Activated CDC42 kinase 1 (Homo sapiens) (UniProt Q07912); settings: at 0.1 µM
[9] = biological target: Activated CDC42 kinase 1 (Homo sapiens) (UniProt Q07912); settings: at 1 µM
[10] = biological target: High affinity nerve growth factor receptor (Homo sapiens) (UniProt P04629); settings: at 0.1 µM
[11] = biological target: High affinity nerve growth factor receptor (Homo sapiens) (UniProt P04629); settings: at 1 µM
[12] = biological target: BDNF/NT-3 growth factors receptor (Homo sapiens) (UniProt Q16620); settings: at 0.1 µM
[13] = biological target: BDNF/NT-3 growth factors receptor (Homo sapiens) (UniProt Q16620); settings: at 1 µM
[14] = biological target: NT-3 growth factor receptor (Homo sapiens) (UniProt Q16288); settings: at 0.1 µM
[15] = biological target: NT-3 growth factor receptor (Homo sapiens) (UniProt Q16288); settings: at 1 µM
[16] = biological target: T3, Tyrosine-protein kinase TXK (Homo sapiens) (UniProt P42681); settings: at 0.1 µM
T3 sequence (whole entry): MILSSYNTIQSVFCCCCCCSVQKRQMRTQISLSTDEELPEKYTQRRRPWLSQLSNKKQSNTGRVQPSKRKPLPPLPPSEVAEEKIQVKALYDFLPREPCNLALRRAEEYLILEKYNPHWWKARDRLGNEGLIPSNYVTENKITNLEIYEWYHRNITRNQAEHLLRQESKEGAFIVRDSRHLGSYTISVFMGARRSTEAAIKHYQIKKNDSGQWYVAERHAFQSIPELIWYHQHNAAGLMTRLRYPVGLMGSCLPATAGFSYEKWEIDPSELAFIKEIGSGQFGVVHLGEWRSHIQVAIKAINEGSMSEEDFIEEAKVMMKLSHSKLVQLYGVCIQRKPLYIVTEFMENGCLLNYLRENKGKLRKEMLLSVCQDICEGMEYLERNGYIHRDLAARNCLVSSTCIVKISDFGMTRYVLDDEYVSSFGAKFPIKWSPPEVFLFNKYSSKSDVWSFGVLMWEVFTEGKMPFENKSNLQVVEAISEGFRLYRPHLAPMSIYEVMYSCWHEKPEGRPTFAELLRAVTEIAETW

[17] = biological target: T3, Tyrosine-protein kinase TXK (Homo sapiens); settings: at 1 µM
[18] = biological target: Non-receptor tyrosine-protein kinase TYK2 (Homo sapiens) (UniProt P29597); settings: at 0.1 µM;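 also: each value is a mean of the inhibition readings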
[19] = biological target: T4, Dual specificity protein kinase TTK (Homo sapiens) (UniProt P33981); settings: at 1 µM;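 also: reported figures are mean TTK inhibition at 1 µM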
T4 sequence (whole entry): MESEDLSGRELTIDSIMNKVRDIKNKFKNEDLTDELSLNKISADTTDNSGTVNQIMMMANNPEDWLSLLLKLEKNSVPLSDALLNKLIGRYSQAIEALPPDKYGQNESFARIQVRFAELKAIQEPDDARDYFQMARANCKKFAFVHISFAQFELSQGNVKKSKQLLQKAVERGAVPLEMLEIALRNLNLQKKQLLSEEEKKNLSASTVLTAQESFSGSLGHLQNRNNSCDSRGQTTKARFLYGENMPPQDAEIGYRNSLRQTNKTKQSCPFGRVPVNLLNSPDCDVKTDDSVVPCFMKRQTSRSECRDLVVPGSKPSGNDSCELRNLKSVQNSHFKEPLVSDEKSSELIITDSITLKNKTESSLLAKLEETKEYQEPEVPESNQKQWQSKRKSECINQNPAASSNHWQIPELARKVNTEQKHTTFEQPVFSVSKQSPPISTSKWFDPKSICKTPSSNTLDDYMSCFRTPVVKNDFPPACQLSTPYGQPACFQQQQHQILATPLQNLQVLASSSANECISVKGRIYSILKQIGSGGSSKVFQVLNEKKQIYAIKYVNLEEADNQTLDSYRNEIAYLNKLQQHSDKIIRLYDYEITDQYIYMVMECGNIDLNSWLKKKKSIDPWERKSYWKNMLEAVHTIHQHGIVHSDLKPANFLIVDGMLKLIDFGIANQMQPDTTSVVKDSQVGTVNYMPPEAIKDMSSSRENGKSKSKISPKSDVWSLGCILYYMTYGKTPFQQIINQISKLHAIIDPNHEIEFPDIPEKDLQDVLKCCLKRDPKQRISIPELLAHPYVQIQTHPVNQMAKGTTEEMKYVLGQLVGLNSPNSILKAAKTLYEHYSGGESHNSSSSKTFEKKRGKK

[20] = biological target: T5, Aurora kinase A (Homo sapiens) (UniProt O14965); settings: at 0.1 µM;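 also: each reported value is a mean percent inhibition of Aurora-A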
T5 sequence (whole entry): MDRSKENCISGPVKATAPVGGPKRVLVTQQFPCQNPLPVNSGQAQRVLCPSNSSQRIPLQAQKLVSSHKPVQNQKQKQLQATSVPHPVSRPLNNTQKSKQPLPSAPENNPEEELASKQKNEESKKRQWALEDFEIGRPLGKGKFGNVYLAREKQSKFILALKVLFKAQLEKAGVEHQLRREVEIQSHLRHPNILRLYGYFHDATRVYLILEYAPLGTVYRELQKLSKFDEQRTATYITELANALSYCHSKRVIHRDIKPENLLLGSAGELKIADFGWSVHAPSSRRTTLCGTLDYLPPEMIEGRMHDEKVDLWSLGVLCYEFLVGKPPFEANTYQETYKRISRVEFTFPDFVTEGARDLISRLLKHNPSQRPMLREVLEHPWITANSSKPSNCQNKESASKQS

Angiopoietin-1 receptor (Homo sapiens), sequence (Q02763 whole entry): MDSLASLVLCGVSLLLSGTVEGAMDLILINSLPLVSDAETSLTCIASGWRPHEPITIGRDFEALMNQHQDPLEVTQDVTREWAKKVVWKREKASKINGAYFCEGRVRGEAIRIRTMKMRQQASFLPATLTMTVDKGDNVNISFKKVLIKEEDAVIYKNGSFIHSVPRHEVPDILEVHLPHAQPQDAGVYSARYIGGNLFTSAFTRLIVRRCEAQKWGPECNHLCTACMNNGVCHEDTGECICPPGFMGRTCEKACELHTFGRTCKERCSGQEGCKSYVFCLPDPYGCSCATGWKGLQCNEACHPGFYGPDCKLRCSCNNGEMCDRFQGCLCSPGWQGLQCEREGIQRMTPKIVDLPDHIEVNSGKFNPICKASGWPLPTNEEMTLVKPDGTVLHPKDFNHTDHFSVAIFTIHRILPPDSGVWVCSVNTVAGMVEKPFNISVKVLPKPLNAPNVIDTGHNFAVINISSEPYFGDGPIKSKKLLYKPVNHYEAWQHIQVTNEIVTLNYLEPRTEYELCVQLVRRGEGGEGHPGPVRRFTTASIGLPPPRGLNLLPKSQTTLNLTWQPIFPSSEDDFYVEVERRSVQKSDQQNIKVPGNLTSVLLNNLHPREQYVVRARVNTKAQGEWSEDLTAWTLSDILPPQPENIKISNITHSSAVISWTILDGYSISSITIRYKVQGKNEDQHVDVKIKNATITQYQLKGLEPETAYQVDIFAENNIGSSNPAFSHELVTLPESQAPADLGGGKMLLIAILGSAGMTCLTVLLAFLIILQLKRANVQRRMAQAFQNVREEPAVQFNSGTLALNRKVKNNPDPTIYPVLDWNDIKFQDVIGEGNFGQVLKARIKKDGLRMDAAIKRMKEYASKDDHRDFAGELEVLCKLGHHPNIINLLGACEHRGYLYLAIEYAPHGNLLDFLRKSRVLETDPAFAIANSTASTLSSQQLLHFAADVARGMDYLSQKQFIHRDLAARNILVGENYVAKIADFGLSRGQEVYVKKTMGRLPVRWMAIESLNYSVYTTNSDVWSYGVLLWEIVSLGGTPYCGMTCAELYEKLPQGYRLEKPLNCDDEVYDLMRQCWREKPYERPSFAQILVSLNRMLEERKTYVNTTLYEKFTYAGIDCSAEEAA
Non-receptor tyrosine-protein kinase TYK2 (Homo sapiens), sequence (P29597 whole entry): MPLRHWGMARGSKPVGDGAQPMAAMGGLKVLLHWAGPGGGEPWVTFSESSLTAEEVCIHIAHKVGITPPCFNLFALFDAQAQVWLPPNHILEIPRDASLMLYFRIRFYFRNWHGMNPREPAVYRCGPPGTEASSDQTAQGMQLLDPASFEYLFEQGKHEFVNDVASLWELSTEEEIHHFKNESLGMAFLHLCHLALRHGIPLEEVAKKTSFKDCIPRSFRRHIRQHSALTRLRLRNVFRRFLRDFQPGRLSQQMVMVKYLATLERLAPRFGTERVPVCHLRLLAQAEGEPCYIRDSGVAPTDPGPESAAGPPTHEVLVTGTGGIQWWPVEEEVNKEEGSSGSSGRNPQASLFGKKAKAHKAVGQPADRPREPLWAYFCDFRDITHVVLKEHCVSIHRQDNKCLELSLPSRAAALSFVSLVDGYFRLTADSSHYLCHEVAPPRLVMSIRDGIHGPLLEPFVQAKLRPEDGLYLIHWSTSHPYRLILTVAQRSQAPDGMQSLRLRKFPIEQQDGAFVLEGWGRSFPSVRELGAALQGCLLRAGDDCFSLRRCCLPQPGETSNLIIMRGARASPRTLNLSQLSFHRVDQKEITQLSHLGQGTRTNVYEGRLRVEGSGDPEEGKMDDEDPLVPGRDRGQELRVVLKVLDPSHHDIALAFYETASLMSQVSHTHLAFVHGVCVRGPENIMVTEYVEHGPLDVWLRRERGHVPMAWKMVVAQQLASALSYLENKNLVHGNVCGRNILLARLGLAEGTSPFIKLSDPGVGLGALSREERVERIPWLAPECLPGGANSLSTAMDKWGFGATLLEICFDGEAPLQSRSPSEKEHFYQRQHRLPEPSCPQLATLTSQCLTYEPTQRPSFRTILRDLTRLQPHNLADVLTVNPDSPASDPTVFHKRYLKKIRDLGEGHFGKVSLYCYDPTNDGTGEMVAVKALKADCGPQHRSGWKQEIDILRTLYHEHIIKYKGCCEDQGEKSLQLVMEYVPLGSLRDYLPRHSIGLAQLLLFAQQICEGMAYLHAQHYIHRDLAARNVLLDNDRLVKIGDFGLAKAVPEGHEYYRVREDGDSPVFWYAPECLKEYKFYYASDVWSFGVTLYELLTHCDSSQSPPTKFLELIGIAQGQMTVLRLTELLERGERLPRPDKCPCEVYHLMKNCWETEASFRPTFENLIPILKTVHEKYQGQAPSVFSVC
Activated CDC42 kinase 1 (Homo sapiens), sequence (Q07912 whole entry, looked up): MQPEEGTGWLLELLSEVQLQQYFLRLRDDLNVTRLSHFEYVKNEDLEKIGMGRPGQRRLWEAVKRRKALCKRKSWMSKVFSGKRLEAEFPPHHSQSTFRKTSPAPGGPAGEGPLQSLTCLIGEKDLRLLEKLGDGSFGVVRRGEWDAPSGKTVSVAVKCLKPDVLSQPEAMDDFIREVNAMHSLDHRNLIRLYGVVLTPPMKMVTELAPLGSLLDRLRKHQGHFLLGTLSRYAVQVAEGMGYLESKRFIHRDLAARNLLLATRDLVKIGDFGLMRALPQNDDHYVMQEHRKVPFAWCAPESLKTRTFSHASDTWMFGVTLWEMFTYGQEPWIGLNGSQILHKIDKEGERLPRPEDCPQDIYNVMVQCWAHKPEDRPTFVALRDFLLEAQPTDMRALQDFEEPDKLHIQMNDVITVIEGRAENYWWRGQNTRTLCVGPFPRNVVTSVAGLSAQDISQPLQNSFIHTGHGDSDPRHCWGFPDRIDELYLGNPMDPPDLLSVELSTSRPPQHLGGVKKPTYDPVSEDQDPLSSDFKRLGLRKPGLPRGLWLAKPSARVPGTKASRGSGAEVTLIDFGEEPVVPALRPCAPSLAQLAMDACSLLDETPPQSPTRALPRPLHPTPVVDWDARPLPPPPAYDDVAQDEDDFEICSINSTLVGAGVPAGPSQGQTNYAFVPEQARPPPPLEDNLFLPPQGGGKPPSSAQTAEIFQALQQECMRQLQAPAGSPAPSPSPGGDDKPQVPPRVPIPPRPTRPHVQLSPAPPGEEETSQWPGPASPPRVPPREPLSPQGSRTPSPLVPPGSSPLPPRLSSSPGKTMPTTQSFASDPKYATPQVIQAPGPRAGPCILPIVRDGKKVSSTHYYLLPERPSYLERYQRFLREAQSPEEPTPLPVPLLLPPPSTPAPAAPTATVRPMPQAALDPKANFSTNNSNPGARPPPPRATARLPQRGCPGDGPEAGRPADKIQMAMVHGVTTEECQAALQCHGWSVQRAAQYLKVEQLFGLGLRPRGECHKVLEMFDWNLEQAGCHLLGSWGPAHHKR
High affinity nerve growth factor receptor (Homo sapiens), sequence (P04629 33-796 limits assumed): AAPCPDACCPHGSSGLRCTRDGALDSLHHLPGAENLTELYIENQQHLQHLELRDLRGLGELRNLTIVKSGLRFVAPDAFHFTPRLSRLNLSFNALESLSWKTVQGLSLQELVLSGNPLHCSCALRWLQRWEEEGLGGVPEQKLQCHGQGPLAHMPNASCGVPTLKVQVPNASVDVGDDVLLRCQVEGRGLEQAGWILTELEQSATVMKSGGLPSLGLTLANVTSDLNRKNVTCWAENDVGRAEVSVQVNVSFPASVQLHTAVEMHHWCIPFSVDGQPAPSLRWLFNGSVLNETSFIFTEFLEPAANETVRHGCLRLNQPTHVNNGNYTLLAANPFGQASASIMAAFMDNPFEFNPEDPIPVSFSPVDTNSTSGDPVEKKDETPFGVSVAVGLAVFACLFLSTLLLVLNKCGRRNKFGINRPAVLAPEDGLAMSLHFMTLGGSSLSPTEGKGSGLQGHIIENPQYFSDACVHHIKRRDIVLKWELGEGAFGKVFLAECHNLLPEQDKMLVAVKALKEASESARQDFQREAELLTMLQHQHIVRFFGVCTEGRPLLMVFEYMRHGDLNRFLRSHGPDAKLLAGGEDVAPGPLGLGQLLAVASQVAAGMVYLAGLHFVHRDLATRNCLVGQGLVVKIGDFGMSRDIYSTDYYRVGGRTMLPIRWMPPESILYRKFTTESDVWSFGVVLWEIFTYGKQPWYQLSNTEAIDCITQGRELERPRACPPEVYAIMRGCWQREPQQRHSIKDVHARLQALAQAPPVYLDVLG
NT-3 growth factor receptor (Homo sapiens), sequence (Q16288 32-839 limits assumed): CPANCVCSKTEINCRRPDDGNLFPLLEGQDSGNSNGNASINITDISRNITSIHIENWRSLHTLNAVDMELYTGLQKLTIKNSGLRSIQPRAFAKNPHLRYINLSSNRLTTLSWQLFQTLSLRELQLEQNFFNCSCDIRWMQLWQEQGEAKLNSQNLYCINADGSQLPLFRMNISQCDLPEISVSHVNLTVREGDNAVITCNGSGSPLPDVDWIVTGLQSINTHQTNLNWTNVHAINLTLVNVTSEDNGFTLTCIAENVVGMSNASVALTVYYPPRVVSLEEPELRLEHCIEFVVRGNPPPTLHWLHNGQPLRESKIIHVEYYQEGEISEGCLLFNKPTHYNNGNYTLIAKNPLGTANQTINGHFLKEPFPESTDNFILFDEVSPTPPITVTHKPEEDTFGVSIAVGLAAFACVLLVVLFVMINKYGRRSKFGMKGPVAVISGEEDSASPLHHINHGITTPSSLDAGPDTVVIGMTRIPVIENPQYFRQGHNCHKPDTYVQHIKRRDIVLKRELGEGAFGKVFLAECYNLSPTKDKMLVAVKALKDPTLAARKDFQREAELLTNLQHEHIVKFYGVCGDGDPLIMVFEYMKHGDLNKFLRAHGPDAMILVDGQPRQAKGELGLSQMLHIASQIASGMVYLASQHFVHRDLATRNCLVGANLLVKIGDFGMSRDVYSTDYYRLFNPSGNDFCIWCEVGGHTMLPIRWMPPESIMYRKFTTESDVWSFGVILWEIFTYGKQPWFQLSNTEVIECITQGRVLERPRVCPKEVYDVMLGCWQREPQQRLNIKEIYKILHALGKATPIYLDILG

Compound | inhibition [1] | inhibition [2] | inhibition [3] | inhibition [4] | inhibition [5] | inhibition [6] | inhibition [7] | inhibition [8] | inhibition [9] | inhibition [10] | inhibition [11] | inhibition [12] | inhibition [13] | inhibition [14] | inhibition [15] | inhibition [16] | inhibition [17] | inhibition [18] | inhibition [19] | inhibition [20]
Nc1nc(-c2cccc(Cl)c2)c(-c2ccc3ncccc3n2)s1 | -0.99% | 5.56% | 5.26% | 4.2% | 5.76% | 3.08% | 11.5% | 3.52% | 2.83% | 2.32% | -0.34% | 2.86% | 7.16% | 2.95% | 5.02% | 4.04% | 4.05% | -3.11% | -0.66% | 2.19%
Nc1nc(-c2ccc(F)cc2)c(-c2ccc3ncccc3n2)s1 | 0.4% | 4.57% | 6.46% | 1.26% | 4.32% | 4.65% | 6.8% | 1.85% | 3.57% | 4.1% | 4.77% | 4.19% | 3.45% | 3.72% | 5.31% | 3.19% | 6% | -2.9% | 7.77% | 4.14%
c1ccc(COc2ccc(Nc3ncnc4ccc(-c5ccco5)cc34)cc2)cc1 | -0.46% | 1.31% | 3.25% | 2.64% | 3.4% | 1.53% | 5.09% | -0.27% | 0.03% | -2.34% | -2.33% | -0.32% | 3.16% | -0.16% | 0.74% | 0.01% | 1.09% | -4.95% | 3.2% | 2.29%
CN1CCC(n2cnc(-c3ccc(F)cc3)c2-c2ccnc(Nc3ccccc3)n2)CC1 | 0.18% | 3.59% | 3.4% | 2.95% | 4.52% | -0.22% | 7.4% | 0.74% | 2.45% | -0.03% | 1.74% | 0.31% | 1.95% | 1.52% | 3.75% | 3.25% | 5.32% | 1.84% | 8.53% | 2.13%
CCOc1ccc2c(-c3ccnc(Nc4cccc(C(F)(F)F)c4)n3)cnn2n1 | -6.38% | -0.08% | 4.44% | 1.3% | 7.44% | -0.72% | 14.7% | 0.55% | 0.5% | 0.72% | 0.26% | 0.03% | 2.11% | 0.07% | 3.18% | -0.13% | 3.47% | -0.74% | 4.11% | 1.41%
COc1cc2c(cc1Nc1nc(Nc3ccsc3C(N)=O)c3cc[nH]c3n1)N(C(=O)CN(C)C)CCC2(C)C | 4.93% | 5.38% | 8.93% | 1.06% | 3.63% | 60.5% | 89.3% | 6.79% | 43.5% | 2.83% | 13.6% | 3.72% | 11.4% | 4.08% | 11.6% | 2.02% | 4.22% | -4.11% | 49.6% | 3.59%
